These results are taken from PubChem BioAssay AID624483 (NMMLSC, 2012).

About 11,000 (3.1%) of roughly 360,000 compounds were called active. Inconclusive results (about 2%) are left out. Rule as the data show it: active = fluorescence intensity above about 16000; inconclusive = no clear call, values can overlap the other calls; inactive = below that. The sample as a whole holds a higher share of actives than the screen did.

The experiment is described as follows: counter-screen for toxin protease inhibitors: compound fluorescence, primary screen, artefact control for toxin protease inhibitor project, biochemical, multiplex microsphere, HTS (AID 624483). Conditions: compound autofluorescence counterscreen, microsphere flow cytometry; stronger effect = higher value.
`O=C(NCCc1csc(-c2ccccc2)n1)c1ccccc1F`: the fluorescence intensity is 3720 (inactive).

On to `CC1(C(=O)NS(=O)(=O)c2ccccc2)CCN1C(=O)C1CCCCC1` (configuration not stated), for which the fluorescence intensity was 3660 (inactive).

For `COc1cccc(CNc2nc3cc(-c4csc5ccccc45)sc3c(=O)n2C)c1`, the fluorescence intensity is 4090 (inactive). Next, `COC(=O)C1(C(=O)OC)C/C=C\CN(S(=O)(=O)c2ccccc2[N+](=O)[O-])CCC1`: 5420 (inactive). In the case of `CC1(C)CC(CC(=O)O)C(=O)O1` (configuration not stated) it was 4100 (inactive); in that of `COc1ccc(N2C(=O)c3ccccc3NC2c2ccc(OC)c(CN3CCOCC3)c2)cc1` (configuration not stated), 4330 (inactive). Next, `COc1ccc(NC(=O)CSc2nc(NS(=O)(=O)c3ccc(C)cc3)cc(=O)[nH]2)cc1`: 19100 (active).

Regarding `CC1(C(=O)NCc2ccco2)Cc2c(-c3ccc4c(c3)OCO4)ccnc2O1` (configuration not stated), the fluorescence intensity is 4110 (inactive).

As for `CCN(c1ccccc1)S(=O)(=O)c1cc(C(=O)NCc2ccccn2)ccc1C`, the fluorescence intensity is 6330 (inactive). Next, `CCCCN(CC)C(=O)CN(C)S(=O)(=O)c1cccc2nsnc12`: 6470 (inactive); `CN1CCN(S(=O)(=O)c2ccc3[nH]cc(C(=O)O)c(=O)c3c2)CC1`: 21500 (active). Next, `COc1ccc(OCCCCN2CCC(C)CC2)cc1`: 3010 (inactive).

Consider `C=C(C)CSc1nnc(-c2ccc(C)cc2)n1N`, for which the fluorescence intensity was 9220 (inactive).

In the case of `COc1ccc(NC(=O)C2(C)Cc3c(-c4cccc(NC(C)=O)c4)ccnc3O2)cc1` (configuration not stated), the fluorescence intensity is 3560 (inactive). Next, `CCOC(=O)CSc1nnc(-c2ccco2)n1C`: 19700 (active); `O=C(NCCS(=O)(=O)N1CCN(c2ccc(F)cc2)CC1)c1ccc2c(c1)OCO2`: 4110 (inactive). `Cc1ccnc(NC(=O)c2ccoc2C)c1`: the fluorescence intensity is 2220 (inactive). In the case of `COC(=O)c1sc2ncccc2c1OCc1ccc(Cl)cc1Cl` it was 23500 (active); in that of `Cn1c(=O)[nH]c(=O)c2c1nc(NCCCn1ccnc1)n2Cc1cccc(Br)c1`, 4650 (inactive); in that of `O=C(Nc1ccc(N2CCOCC2)cc1)c1cccc(S(=O)(=O)N2CCOCC2)c1`, 2540 (inactive).

Turning to `Cc1c(C(=O)NNC(=O)c2ccncc2)oc2ccccc12`, the fluorescence intensity is 6810 (inactive). In the case of `O=C(NC1CCCC1)C1c2ccccc2OCC(=O)N1CC(F)(F)F` (configuration not stated) it was 6700 (inactive); in that of `C(=N/N1CCN(c2ccccc2)CC1)/c1cccs1`, 23100 (active); in that of `Cc1ccc(S(=O)(=O)N2CCC(C)CC2)cc1C(=O)NCc1ccccn1`, 5690 (inactive).

For `COC(=O)c1ccc2nc(-c3ccc(Cl)cc3)c(Cc3cccc(F)c3)n2c1`, the fluorescence intensity is 6340 (inactive). Consider `C#CC(C)(C)NC(=O)CSc1nc2c(c(=O)n(C)c(=O)n2C)n1CCCC`, for which the fluorescence intensity was 5580 (inactive). As to `Cn1c(=O)c2c(nc(NCCNC(=O)c3ccco3)n2Cc2ccccc2F)n(C)c1=O`, the fluorescence intensity was 5330 (inactive). In the case of `CN(c1cccc(NC(=O)Nc2ccc(Cl)cc2)c1)S(C)(=O)=O` it was 16900 (active); in that of `CCOC(=O)CNC(=O)CSc1nc2cccnc2n1CC`, 4460 (inactive). For `CCC(Oc1ccccc1)C(=O)OCC(=O)Nc1c(C)nn(-c2ccccc2)c1C` (configuration not stated), the fluorescence intensity was 3640 (inactive).

As for `NS(=O)(=O)c1ccc(Nc2nc(-c3ccccc3)cs2)cc1`, the fluorescence intensity was 23200 (active). As to `CSc1ccc(CN2CCC2(C)C(=O)Nc2ccc(C)c(O)c2)cc1` (configuration not stated), the fluorescence intensity was 3540 (inactive). For the molecule `C/C(=N\N)c1c(-c2ccccc2)c2cc(Br)ccc2[nH]c1=O`, the fluorescence intensity is 3410 (inactive).

Consider `O=S(=O)(N1CCOCC1)N1CCN(c2ccccc2F)CC1`, for which the fluorescence intensity is 6290 (inactive). Next, `C=CCn1c2c(c3ccccc31)CCC2`: 6080 (inactive); `O=C(C=CC(=O)Nc1ccc(F)cc1F)Nc1ccc(F)cc1F`: 6040 (inactive). Next, `COc1ccc([N+](=O)[O-])cc1N(CC(O)CN(CC(C)C)CC(C)C)S(=O)(=O)c1ccc(C)cc1` (configuration not stated): 3790 (inactive); `COc1ccccc1NC(=O)C1=C(C)Nc2ncnn2C1c1ccc(C)o1` (configuration not stated): 2690 (inactive). Next, `CN(Cc1ccc(C(F)(F)F)cc1)C(=O)[C@H]1O[C@@H](n2cnc3c(N)ncnc32)[C@H](O)[C@@H]1O`: 4210 (inactive); `CCCNC(=O)C1(C)CCN1C(=O)C1(c2ccccc2)CC1` (configuration not stated): 3570 (inactive); `CC(=O)N(O)CCCCCNC(=O)CCC(=O)N(O)CCCCCNC(=O)CCC(=O)N(O)CCCCCNC(=O)CCC(=O)O`: 3470 (inactive).

On to `COC(=O)c1sc(NC(=O)c2csc3c2CCCC3)nc1C`, for which the fluorescence intensity was 19100 (active). Next, `CC1(C(=O)NS(=O)(=O)c2ccccc2)CCN1C(=O)C/C=C/c1ccccc1` (configuration not stated): 3600 (inactive); `Cc1c(C)c2c(OCC(=O)N[C@@H](C(=O)O)c3ccccc3)cc3c(c2oc1=O)CCC(C)(C)O3`: 6410 (inactive). On to `CCN1C(=O)[C@@H]2[C@@H]3CN(S(=O)(=O)c4ccccc4C)[C@@H](c4ccc(Cl)cc4)[C@@H]3C(=O)C[C@@H]2C1=O`, for which the fluorescence intensity is 5460 (inactive). Next, `Cc1ccc(S(=O)(=O)N(CC(O)CN2CCCCC2)c2cccc([N+](=O)[O-])c2)cc1` (configuration not stated): 3000 (inactive); `COc1ccc2c(c1)CCc1c(C(=O)N3CCCC3)noc1-2`: 21100 (active). In the case of `CCc1nc2ccc(C(=O)NCCNC(C)=O)cn2c1N(CC)Cc1cccc(Br)c1` it was 3860 (inactive). In the case of `CCOc1ccc(S(=O)(=O)n2ccnc2)c2ccccc12` it was 5760 (inactive); in that of `Cc1ccccc1NC(=O)CSc1ccc2nnc(-c3ccccn3)n2n1`, 6840 (inactive).

As to `CCCCC(=O)N(C)c1c(CC)nc2c(OCc3ccc(Cl)cc3Cl)cccn12`, the fluorescence intensity is 3970 (inactive). Turning to `CN(CC(=O)Nc1c(Cl)cccc1Cl)C(=O)CNC(=O)C1CCCCC1`, the fluorescence intensity is 4800 (inactive). Next, `OC[C@@H]1CN(Cc2ccc(Cl)cc2)C[C@H](n2cnc3c(NCc4ccncc4)ncnc32)O1`: 3720 (inactive); `Cc1ccc(Oc2ccc3c(c2)C(=O)N(c2cccc4cccnc24)C3=O)cc1`: 21000 (active); `O=C(CSC1=Nc2ccccc2C2=NC(c3ccccc3)C(=O)N12)NCC1CCCO1` (configuration not stated): 2380 (inactive).

Turning to `CC1CCc2c(sc3nc4n(c(=O)c23)CCS4)C1` (configuration not stated), the fluorescence intensity was 8310 (inactive). For `CCN(CC(=O)NCCc1ccccc1)S(=O)(=O)c1ccccc1`, the fluorescence intensity was 5110 (inactive). In the case of `COc1cccc(OCC(=O)NNC(=O)c2cnccn2)c1`, the fluorescence intensity was 2360 (inactive).

As for `COc1ccc(-n2ncc3c(N4CCc5ccccc54)ncnc32)cc1`, the fluorescence intensity is 22400 (active). Regarding `Cc1cc(C)cc(OCC(=O)Nc2ccc(S(=O)(=O)Nc3ccccn3)cc2)c1`, the fluorescence intensity is 2260 (inactive).

As for `CCCCCCCCN1C(=O)[C@H](CC(=O)NCc2cccc3ccccc23)C[C@@]2(C(=O)OC)CCCCC=C12`, the fluorescence intensity was 4630 (inactive). In the case of `Cc1noc(C)c1COC(=O)Cn1c(C)nc2ccccc21` it was 3460 (inactive); in that of `Cc1cc(C(=O)OCC(=O)Nc2ccc(F)c(F)c2)c(C)o1`, 21600 (active); in that of `COc1ccc(-c2nnn(Cc3nc(N)nc(N4CCCCC4)n3)n2)cc1`, 4610 (inactive).

In the case of `Cc1cccc(NC(=O)C2CCN(C(=O)NC3CCCCC3)CC2)c1`, the fluorescence intensity was 3730 (inactive). On to `CCOC(=O)c1c(C)c(C(=O)NCCc2ccc(S(N)(=O)=O)cc2)c(C)n1CC`, for which the fluorescence intensity was 22600 (active). Next, `CC(=O)NC(c1ccccc1)c1nc(-c2ccccc2C)cs1` (configuration not stated): 3560 (inactive). In the case of `Cc1cccc(NS(=O)(=O)c2cccc(C(=O)NNC(=O)c3ccccc3O)c2)c1` it was 3510 (inactive); in that of `CCOc1ccc(CNC(=O)C2CCCN(c3nnc(C)c4c(C)n(-c5ccccc5)nc34)C2)cc1` (configuration not stated), 9860 (inactive). Next, `CN(C)CCCn1c(SCc2ccc(Cl)cc2)nnc1-c1ccncc1`: 3820 (inactive); `Clc1ccccc1SCc1nc2ccccc2[nH]1`: 24700 (active).

As for `CN(C)C(CNC(=O)CCCOc1ccccc1)c1ccco1` (configuration not stated), the fluorescence intensity is 22900 (active). In the case of `CCN(CC)c1ccc(NC(=O)CN2C(=O)NC3(CCc4ccccc43)C2=O)cc1` (configuration not stated) it was 8580 (inactive). `COc1ccc(CNC2CCCCC2)cc1`: the fluorescence intensity is 22800 (active). Consider `COc1ccc(-c2[nH]nc3c2C(c2ccncc2)C(C#N)=C(N)O3)cc1` (configuration not stated), for which the fluorescence intensity was 3830 (inactive). Regarding `COc1ccc(C2=NO[C@@H]3C(=O)N(Cc4ccccc4)C(=O)[C@H]23)cc1OC`, the fluorescence intensity was 8330 (inactive). In the case of `CCOC(=O)C1=C(CSc2nnnn2C)N(C)C(=O)NC1c1ccccc1` (configuration not stated) it was 4330 (inactive); in that of `O=C(NN=Cc1ccccc1O)C(=O)NN=Cc1ccccc1O`, 3880 (inactive). In the case of `C=CCNC(=O)CC12CC3CC(C1)CC(CC(=O)NCC=C)(C3)C2` it was 4730 (inactive); in that of `COc1ccc(N2CCN(C(=O)CCc3nc(-c4ccc(C)cc4)no3)CC2)cc1`, 3440 (inactive). As to `O=c1c2ccccc2oc2nc3n(c(=O)c12)CCCS3`, the fluorescence intensity is 10300 (inactive). In the case of `O=C(Nc1cccc2c1CCCC2)c1ccc(F)cc1`, the fluorescence intensity was 4040 (inactive). Next, `CC(C)OCCCNc1nc2c(c(=O)n(Cc3ccccc3F)c(=O)n2C)n1C`: 23400 (active); `Cc1cccc(NC(=O)C2CCCN2S(=O)(=O)c2ccc(F)cc2)c1C` (configuration not stated): 12300 (inactive). In the case of `O=C(/C=C\NCC(=O)c1ccccc1)c1ccccc1` it was 21800 (active).

Turning to `COc1ccc(C(=O)NNC(=O)c2cnccn2)cc1[N+](=O)[O-]`, the fluorescence intensity was 16500 (active). Regarding `CCc1ccc(Nc2n[n+](-c3ccccc3)c(-c3cccc(Cl)c3Cl)s2)cc1`, the fluorescence intensity is 4300 (inactive). As to `Cc1ccc(S(=O)(=O)N(CC(=O)N2CCc3ccccc3C2)c2cccc(Cl)c2)cc1`, the fluorescence intensity is 2460 (inactive). For `O=C(NCCCN1CCOCC1)c1ccc([N+](=O)[O-])cc1[N+](=O)[O-]`, the fluorescence intensity is 4500 (inactive). `Cc1ccc(-c2nc3c(C)cc(Br)cn3c2Cc2ccccc2)cc1`: the fluorescence intensity is 4960 (inactive). In the case of `CCOC(=O)C1CCN(Cc2ccc(-c3ccccc3)cc2)CC1` it was 3660 (inactive); in that of `O=C(NNS(=O)(=O)c1ccc(Cl)cc1)C1CCN(Cc2ccccc2)CC1`, 9590 (inactive).
